Results published in PubChem BioAssay (NCI).
This is part of a sample that, as a whole, favours compounds with a hit. Of some 79,000 tested, about 15% had one in any assay. Calls of active or inactive are those of the source. Cut-off read from the data, not from the text of the source: active = growth inhibition above about 70%; inactive = the rest.

Tests used:
[1] = NCI Yeast Anticancer Drug Screen. Data for the rad50 strain (AID 155);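 note: 0% = growth of vehicle-only cultures of the same strain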; conditions: S. cerevisiae rad50 strain growth inhibition, hits give high values
In short: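 Cells are treated with compound, grown, and their growth is then scored against vehicle-only cultures of the same repair-deficient yeast strain.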

[2] = NCI Yeast Anticancer Drug Screen. Data for the mec2-1 strain (AID 157); conditions: S. cerevisiae mec2-1 strain, hits give high values
In short: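 Mutant yeast (mec2-1) grown with compound; growth inhibition relative to vehicle control reported.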

[3] = NCI Yeast Anticancer Drug Screen. Data for the sgs1 mgt1 strain (AID 161);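 note: 0% = growth of cultures given vehicle only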; conditions: S. cerevisiae sgs1 mgt1 strain, hits give high values
In short: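 Yeast cells carrying a defined DNA-repair defect were exposed to test compounds. Growth inhibition was measured relative to vehicle-treated controls.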

[4] = NCI Yeast Anticancer Drug Screen. Data for the bub3 strain (AID 167); conditions: S. cerevisiae bub3 mutant strain, hits give high values
In short: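 Part of a panel of yeast mutants defective in DNA damage repair or cell cycle regulation. Each strain is grown with compound, and inhibition is calculated relative to solvent-treated cultures.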

[5] = NCI Yeast Anticancer Drug Screen. Data for the mlh1 rad18 strain (AID 175); conditions: S. cerevisiae mlh1 rad18 strain growth inhibition, hits give high values
In short: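 Genetically defined yeast (DNA repair-deficient) exposed to compounds; growth inhibition determined relative to vehicle.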

[6] = NCI Yeast Anticancer Drug Screen. Data for the cln2 rad14 strain (AID 165);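 note: 0% = growth equal to vehicle treated cultures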; conditions: S. cerevisiae cln2 rad14 strain, hits give high values
In short: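 Readout is yeast growth inhibition versus vehicle-treated controls, using a strain with cln2 and rad14 alterations exposed to compound.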

[7] = at 5.0 µM (retest, dose inferred, filed as 0.5)
[8] = at 50.0 µM (retest, dose inferred, filed as 5.0)

Measured: growth inhibition

O=C([CH-]C(=O)c1ccccc1)c1ccccc1.O=C([CH-]C(=O)c1ccccc1)c1ccccc1.O=C([CH-]C(=O)c1ccccc1)c1ccccc1.[OH3+].[Y+3]
active: [1]; [8] 99% | [1]; at 50.0 µM 91.6% | [2]; [8] 100% | [2]; at 50.0 µM 93.5% | [3]; [8] 100% | [3]; at 50.0 µM 94.1% | [4]; [8] 84% | [4]; at 50.0 µM 92.5% | [5]; [8] 100% | [5]; at 50.0 µM 91.5%
inactive: [1]; [7] 46% | [2]; [7] 42% | [3]; [7] 53% | [4]; [7] 63% | [5]; [7] 56%

CCC[CH2][Sn]1([CH2]CCC)[O]CC(Cc2ccccc2)[O]1 (stereo unspecified)
active: [1]; [8] 96% | [1]; at 50.0 µM 85.5% | [2]; [8] 98% | [2]; at 50.0 µM 90.2% | [6]; [8] 95% | [6]; at 50.0 µM 84.7% | [4]; [8] 98% | [4]; at 50.0 µM 89.1% | [5]; [8] 97% | [5]; at 50.0 µM 88.5%
inactive: [1]; [7] 31% | [2]; [7] 22% | [6]; [7] 32% | [4]; [7] 55% | [5]; [7] 39%

CC(=O)[O-].O=C([CH-]C(=O)c1ccccc1)c1ccccc1.O=C([CH-]C(=O)c1ccccc1)c1ccccc1.[Y+3]
active: [1]; at 50.0 µM 91.4% | [2]; at 50.0 µM 93.7% | [3]; at 50.0 µM 93.6% | [4]; at 50.0 µM 92% | [5]; at 50.0 µM 90.5%
inactive: [1]; [7] 35% | [1]; [8] 35% | [2]; [7] 19% | [2]; [8] 19% | [3]; [7] 42% | [3]; [8] 42% | [4]; [7] 21% | [4]; [8] 21% | [5]; [7] 13% | [5]; [8] 13%

O=[N+]([O-])c1cc(Cl)ccc1S(=O)(=O)F
active: [1]; [7] 98% | [1]; [8] 98% | [1]; at 50.0 µM 99.7% | [2]; [7] 98% | [2]; [8] 99% | [2]; at 50.0 µM 99.6% | [6]; [7] 98% | [6]; [8] 98% | [6]; at 50.0 µM 99.2% | [4]; [7] 98% | [4]; [8] 98% | [4]; at 50.0 µM 99.5% | [5]; [7] 96% | [5]; [8] 98% | [5]; at 50.0 µM 99.5%

CC1=NNC(=O)C1(Br)Br
active: [4]; [8] 75%
inactive: [1]; [7] -2% | [1]; [8] 21% | [1]; at 50.0 µM 8.7% | [2]; [7] -3% | [2]; [8] 9% | [2]; at 50.0 µM 11.9% | [3]; [7] 2% | [3]; [8] 16% | [3]; at 50.0 µM 14.2% | [6]; [7] 13% | [6]; [8] 31% | [6]; at 50.0 µM 69.6% | [4]; [7] 1% | [4]; at 50.0 µM 43.1% | [5]; [7] -13% | [5]; [8] -2% | [5]; at 50.0 µM -23.8%

Nc1ccc(C(=O)O)c(C(=O)O)c1.[Cl][Sn]([Cl])([Cl])[Cl]
inactive: [1]; [7] 3% | [1]; [8] -9% | [1]; at 50.0 µM 48% | [2]; [7] 3% | [2]; [8] 46% | [2]; at 50.0 µM 59.6% | [3]; [7] 8% | [3]; [8] 36% | [3]; at 50.0 µM 53.7% | [6]; [7] -4% | [6]; [8] -21% | [5]; [7] -3% | [5]; [8] 20% | [5]; at 50.0 µM 40.4%
active: [6]; at 50.0 µM 76.1%

CC1(C)C2CCC([CH2][Hg][Cl])C1C2 (stereo unspecified)
active: [1]; [7] 99% | [1]; [8] 98% | [1]; at 50.0 µM 98.8% | [2]; [7] 100% | [2]; [8] 95% | [2]; at 50.0 µM 99.2% | [3]; [7] 100% | [3]; [8] 97% | [3]; at 50.0 µM 99.2% | [6]; [7] 99% | [6]; [8] 98% | [6]; at 50.0 µM 99% | [4]; [7] 99% | [4]; [8] 98% | [4]; at 50.0 µM 99.3% | [5]; [7] 100% | [5]; [8] 98% | [5]; at 50.0 µM 99%

O=C1C=Cc2ccccc2C1=O
active: [1]; [8] 87% | [1]; at 50.0 µM 83.6% | [2]; [8] 95% | [2]; at 50.0 µM 88.8% | [3]; [8] 72% | [3]; at 50.0 µM 88.2% | [6]; [8] 87% | [5]; [8] 96% | [5]; at 50.0 µM 94.9%
inactive: [1]; [7] 29% | [2]; [7] 32% | [3]; [7] 30% | [6]; [7] 18% | [6]; at 50.0 µM 46.3% | [5]; [7] 31%

CC1Oc2cc3c(-c4c(O)cc(O)c5c(O)c6c(cc45)OC(C)C(C)C6=O)c(O)cc(O)c3c(O)c2C(=O)C1C (stereo unspecified)
active: [1]; [8] 85% | [1]; at 50.0 µM 83.1% | [2]; [8] 83% | [2]; at 50.0 µM 84.2% | [6]; at 50.0 µM 82.8% | [4]; [8] 81% | [4]; at 50.0 µM 81.2% | [5]; [8] 84% | [5]; at 50.0 µM 84.2%
inactive: [1]; [7] 8% | [2]; [7] -10% | [6]; [7] 30% | [6]; [8] 69% | [4]; [7] -8% | [5]; [7] 10%

CC1=CC(=O)c2c(O)cccc2C1=O
active: [1]; [8] 100% | [1]; at 50.0 µM 85.8% | [2]; [8] 99% | [2]; at 50.0 µM 90.1% | [3]; [8] 99% | [3]; at 50.0 µM 92% | [4]; [8] 99% | [4]; at 50.0 µM 90.5% | [5]; [8] 98% | [5]; at 50.0 µM 89%
inactive: [1]; [7] 18% | [2]; [7] 29% | [3]; [7] 19% | [4]; [7] 23% | [5]; [7] 30%
